A selection: hits, their analogues and other compounds. The true share with any hit is near 3.6%.
Nrf2 ARE act – activators of Nrf2 (ARE) signaling. AREc32 ARE-luciferase reporter (MCF7-derived line), luminescence, 24 h. Potency, µM (titrated, usually from 46.1 µM), usual class: activators. actives 0.31% (n = 410,000). AID 624171; also: nearly all actives have a fitted effect of over 65% in size
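Luciferase luminescence (Steady-Glo, 30 min at room temperature) served as the read-out of ARE activation in AREc32 cells treated with compounds for 24 hr at 37 deg C.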
Nrf2 inh – Nrf2 pathway inhibition | A549 ARE-Fluc reporter, luciferase luminescence, 18-24 h | Potency, µM (titrated, usually from 46 µM), usual class: inhibitors | actives 2.1% (n = 360,000) | AID 504444; also: nearly all actives have a fitted effect of over 60% in size
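A549 ARE_Fluc cells (5000/well, 5% FBS OPTI-MEM) pre-incubated 2 h, then treated with compounds 18-24 h at 37C/5% CO2 in concentration-response. CellTiter-Fluor viability read first; BugLite luciferase luminescence after 15 min at room temperature gives Nrf2 activity.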
HepG2 tox – counter-screen for TGF-b inhibitors: cytotoxicity in HepG2 cells. Potency, µM (top dose mostly 46.1 µM), usual class: cytotoxic. HepG2 CAGA-GFP viability, ATP luminescence, 18 h. actives 0.76% (n = 410,000). AID 588856
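CellTiter-Glo luminescence gave cytotoxicity after 18 hours at 37 degrees C. The cells were HepG2 CAGA-GFP in 1% FBS DMEM, stimulated with 500 pg/mL TGF-beta after compound addition. %Activity was normalised to no-cell wells (complete cell-killing) and DMSO (no toxicity), and curves were fitted and classified.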
A549 viability – counter-screen for Nrf2 inhibitors: cytotoxicity in A549 cells | A549 ARE-Fluc cells, CellTiter-Fluor viability, 18-24 h | Potency, µM (highest dose often 46 µM), most hits filed as inhibitors | actives 0.16% (n = 390,000)
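Cytotoxicity counterscreen: CellTiter-Fluor fluorescence was measured in A549 ARE_Fluc cells after 18-24 h of compound exposure in a concentration series. The subsequent BugLite luminescent read reports ARE-luciferase activity.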
TGFb SMAD3 inh – TGF-b pathway inhibition | actives 1.2% (n = 410,000) | Potency, µM (titrated, usually from 46.1 µM), usual class: inhibitors | HepG2 CAGA-GFP TGF-b/SMAD3 reporter, GFP fluorescence, 18 h; TGF-beta stimulated, 500 pg/mL final | AID 588855; also: nearly all actives have a fitted effect of over 65% in size
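HEPG2 CAGA-GFP reporter cells (1000/well, DMEM with 1% FBS) received compounds, then recombinant TGF-beta at 500 pg/mL final for 18 hours at 37 degrees C. Per-cell GFP summed per well was normalised to unstimulated and stimulated DMSO controls before curve fitting.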
Large screens that a line does not name were inactive; ! = not confirmed by another sample. Calls follow the shape of the dose curve; as a rule, active = well fitted curve in the direction sought with a large enough effect; inconclusive = small, poorly fitted or top-dose-only effect, or another doubt; inactive = no such curve, though single readings can be large; an effect the other way counts as inactive or inconclusive.

COc1ccc(NC2CCCN(C(=O)c3csc(C)n3)C2)cc1 (stereo unspecified)	none
Cc1ccc(O)c(NC(=O)CCS(=O)(=O)c2nc(-c3cccs3)cc(C(F)(F)F)n2)c1	HepG2 tox 13µM, TGFb SMAD3 inh 10µM
COC(=O)c1c(NC(=O)C(C)Oc2ccc(Cl)cc2Cl)sc2c1CCCC2 (stereo unspecified)	none
COc1ccc(NC(=O)c2c(NC(=O)c3ccncc3)sc3c2CCC(C(C)(C)C)C3)cc1 (stereo unspecified)	Nrf2 inh 18µM, TGFb SMAD3 inh inconclusive
CC(=O)Nc1cc(NC(C)=O)cc(-c2nc3ccccc3[nH]2)c1	HepG2 tox 12.6µM!, TGFb SMAD3 inh 7.08µM!
O=[N+]([O-])c1cccc(/C=C2\CCC(/C=N/Nc3ccc4ccccc4n3)=C2N2CCOCC2)c1	none
COc1ccc(-c2ccc(C(C)=O)cc2)cc1[C@H]1[C@@H]2C=CCC[C@@]2(C)C(=O)N1Cc1ccccc1	Nrf2 inh 21µM
COC1(OC)C=CC(=O)C=C1NC(=O)c1ccccc1OC(C)=O	Nrf2 ARE act inconclusive, TGFb SMAD3 inh 11µM
Cn1c(NC(=O)/C=C\c2ccccc2)cc(=O)n(C)c1=O	Nrf2 ARE act 11µM, Nrf2 inh inconclusive
CC(=O)N1c2ccc(C)cc2Sc2c1ccc1ccccc21	none
O=C1C(NS(=O)(=O)c2cccs2)=C(N2CCN(c3cccc(C(F)(F)F)c3)CC2)C(=O)c2ccccc21	Nrf2 inh 21µM, A549 viability inconclusive, TGFb SMAD3 inh inconclusive
O=[N+]([O-])c1cccc(-c2noc(-c3ccco3)n2)c1	Nrf2 ARE act 7.1µM, Nrf2 inh inconclusive
Cc1ccccc1OCC(=O)NNC(=O)C1CCCCC1C(=O)O (stereo unspecified)	TGFb SMAD3 inh inconclusive
CC1CCN(S(=O)(=O)c2ccc3nc(Nc4cccc(F)c4)ccc3c2)CC1	Nrf2 inh 21µM, A549 viability inconclusive, TGFb SMAD3 inh inconclusive
Cc1ccc(C(=O)NC(=S)NNC(=O)CCN2CCOCC2)cc1	Nrf2 inh inconclusive
CC1C(=O)N(Cc2ccccc2F)c2ccccc2N1C(=O)c1c(F)cccc1F (stereo unspecified)	Nrf2 inh inconclusive, TGFb SMAD3 inh inconclusive
Cc1ccc(-c2csc(=Nc3ccccc3)n2CCCO)cc1	Nrf2 inh inconclusive, TGFb SMAD3 inh 7.1µM
COc1cc2c(cc1OC)CN(C(=O)CCCOc1ccc(Cl)cc1Cl)CC2	Nrf2 inh 18µM, TGFb SMAD3 inh inconclusive
CNC(=O)c1[nH]cnc1C(=O)N[C@@H](CCCCNC(=O)OC(C)(C)C)C(=O)OC(C)(C)C	none
Cc1ccc(S(=O)(=O)Nc2ccc3c(c2)CCC3)cc1	Nrf2 inh 11.6µM, A549 viability inconclusive
O=C(NCc1ccc(Cl)cc1)c1cccc2c1C(=O)N(CC1CCCO1)C2 (stereo unspecified)	none
Cc1[nH]c2ccccc2c1CCNC(=O)c1ccc2c(c1[N+](=O)[O-])C(=O)c1ccccc1C2=O	Nrf2 ARE act inconclusive, A549 viability inconclusive, TGFb SMAD3 inh inconclusive
O=S(=O)(c1ccccc1)N1CCN(Cc2ccccc2C(F)(F)F)CC1	none
CN(C)CCCn1c(SCC(=O)N2CC(=O)Nc3ccccc32)nc2ccccc2c1=O	none
O=C(c1cc(-c2ccc(Br)cc2)n[nH]1)N1CCN(C(=O)c2ccccc2Br)CC1	Nrf2 inh 25.9µM, TGFb SMAD3 inh inconclusive
COc1cc(/C=N/Nc2nncn2/N=C/c2ccc(O)c(OC)c2)ccc1O	HepG2 tox 10µM
Cn1cc(Cc2ccccc2)c(=O)c(Cc2ccccc2)c1	none
CCOC(=O)c1cccc(NC(=O)CCn2cccc2)c1	none
CSc1cccc(NC(=O)C(C)C)c1	none
Cc1sc2ncnc(N3CCC(C(=O)Nc4cc(S(C)(=O)=O)ccc4Cl)CC3)c2c1C	Nrf2 inh 18µM
CSc1ccc(C(=O)C2CCCN(C(=O)CCc3c(C)nn(C)c3C)C2)cc1 (stereo unspecified)	Nrf2 inh 9.2µM
CC(C)=CCc1c(O)cc(O)c2c(=O)c3c(CC=C(C)C)c(O)ccc3oc12	Nrf2 inh inconclusive, HepG2 tox 16µM, TGFb SMAD3 inh 4µM
CCc1nc2c(OCCC3CCCCC3)cccn2c1N(C)C(=O)c1ccc(C)cc1	HepG2 tox 20µM, TGFb SMAD3 inh inconclusive (no result: Nrf2 inh, A549 viability)
